Assay results published in the supplement of paper PMC3334620.
The full ranking holds about 33,000 sequences; the median of “E-score (-0.5 to 0.5)” is about -0.032, and the highest 2% start at about 0.36. This excerpt belongs to a sample that is enriched for the highest values.

The sequences below were run against T1, Sko1 (UniProt Q02100) (assay: PBM E-score (8-mer binding enrichment) (E-score (-0.5 to 0.5)); higher = stronger / more preferred TF binding). Details: protein concentration: 200 nM; construct: GST-full length.
T1 sequence: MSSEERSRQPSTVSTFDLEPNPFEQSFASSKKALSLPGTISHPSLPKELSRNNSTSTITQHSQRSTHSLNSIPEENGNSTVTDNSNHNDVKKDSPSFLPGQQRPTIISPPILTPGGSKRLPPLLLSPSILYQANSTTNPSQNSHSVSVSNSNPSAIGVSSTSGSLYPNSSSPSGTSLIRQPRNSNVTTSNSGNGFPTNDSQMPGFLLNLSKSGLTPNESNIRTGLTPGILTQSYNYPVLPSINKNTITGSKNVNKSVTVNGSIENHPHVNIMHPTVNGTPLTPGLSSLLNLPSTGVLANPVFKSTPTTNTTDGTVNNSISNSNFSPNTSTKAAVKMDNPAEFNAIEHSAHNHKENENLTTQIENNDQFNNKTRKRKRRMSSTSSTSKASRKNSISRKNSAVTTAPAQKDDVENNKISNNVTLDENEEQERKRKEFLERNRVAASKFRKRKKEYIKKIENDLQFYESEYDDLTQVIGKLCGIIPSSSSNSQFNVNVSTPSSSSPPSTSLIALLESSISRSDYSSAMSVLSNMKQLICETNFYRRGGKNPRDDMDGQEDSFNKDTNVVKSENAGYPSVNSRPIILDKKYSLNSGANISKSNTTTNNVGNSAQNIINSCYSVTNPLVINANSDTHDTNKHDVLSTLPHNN
Summary of the method: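 Detection of bound protein used fluorescent anti-GST, with scans normalised by masliner. The proteins were GST-tagged yeast transcription factors applied at about 100-200 nM to universal all-10-mer Agilent arrays made double-stranded by primer extension. Each ungapped eight-base word, pooled with its reverse complement, was scored with an E-score from the Universal PBM Analysis Suite.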

Sequence | PBM E-score
AACTTTAC | 0.171
CTCACGTC | 0.278
AATTGGGT | 0.12
CCAGAGAA | 0.0433
ATAGCGAG | -0.0959
ACGTAGCA | 0.412
TAGATAGA | 0.0341
ATGATGAA | 0.321
CTGCTGAC | 0.0145
ACGTTTCG | 0.347
CCGTGTAC | -0.0602
CCTCACTC | -0.0833
ACCTAACA | 0.056
AGGCACGA | 0.0425
GAACGTCA | 0.456
CACACTAC | 0.0507
AGAGTAGC | -0.00834
AACCACGC | 0.111
AAGTCAGT | -0.0135
GAAACCCC | -0.221
GTCGTCAA | 0.239
ACGTCTTA | 0.408
ACGTCAAT | 0.46
AGCCCAGG | -0.331
ACAGGTTC | -0.291
GCTTACGA | 0.238

Sequence | PBM E-score
AAGTGGTG | -0.113
GTCACGGA | 0.126
CCATGGAG | -0.266
CCACGCAG | 0.057
ACACCTTG | 0.00022
GGCTACAA | -0.0783
ATCTGTAG | -0.0704
CATTTACC | 0.129
CCGATTCC | -0.0807
GCTACGAA | 0.239
ACAGAGCA | -0.0386
AAGAAAGG | 0.00665
AGTAAACA | 0.0928
ACGTAGTG | 0.452
GACGTCGA | 0.364
GGGGAGTA | -0.124
GGTATTTA | 0.0513
ATACGACA | 0.363
AGTACGAC | 0.157
CGAATACG | 0.406
CACTATAG | -0.00316
GAACGTAA | 0.428
GACCGCTC | -0.21
CTAGCTAC | -0.105
AGACGTAC | 0.395
ACCGTCAT | 0.378

Sequence | PBM E-score
ACGTCGTG | 0.361
GCGTTGGA | -0.00317
ACCTATAT | 0.257
GCGTAAGA | 0.378
AAACGTAT | 0.429
AATTTACG | 0.332
GGACGAAA | -0.0622
AGTCAGAG | -0.142
GTAGTTGA | 0.173
GTGAATGA | 0.231
AAGCACGA | 0.0735
CTTTGGAA | -0.0181
AGACGTGC | 0.241
ATTCCATG | -0.0675
AACTTAGC | 0.0908
GCTCGACA | -0.181
AGGTTGAC | -0.0293
AACGTTTC | 0.199
CTAGGGAG | -0.148
CGTGGTTC | 0.0129
ACTCAAAC | 0.0881
CGCGACGA | 0.125
AGGGCAAT | -0.231
AGTATTTA | 0.164
AGCCGTAT | -0.0778
TCACGACA | 0.212

Sequence | PBM E-score
ACGTAGTC | 0.425
TAGTATCA | 0.187
AGTCCCTG | -0.259
CGAGCACG | 0.0337
AACTAAGC | 0.123
ACGCCAAA | 0.0451
AAGCTACG | 0.251
CTCAGCCC | -0.249
TGGCGGAA | -0.102
CGGTGACA | -0.0125
CACGTTAC | 0.305
ATCACGTG | 0.411
AAGGTAGT | -0.172
AAATGATG | 0.373
CAGGGAGG | -0.23
CTAACCAG | -0.0782
ATGGTGGC | -0.29
CGGACTGC | -0.0639
CTCCGTAA | 0.0488
GACGTGAA | 0.358
ACTCTCTC | -0.281
CGTAACCA | 0.389
CGTCAGAC | 0.394
AATGAGCG | 0.0936
CTACTCAC | 0.168
